Data published in PubChem BioAssay AID2551 (National Center for Advancing Translational Sciences (NCATS), 2010).
In all, about 310,000 compounds went through this assay and about 17,000 (5.5%) were called active. Inconclusive results (about 11%) are left out. This is one part of a sample in which actives are shown more often than they occur. Calls follow the shape of the dose curve; as a rule, active = well fitted inhibition curve with a large enough effect; inconclusive = small, poorly fitted or top-dose-only effect, or effect the other way; inactive = no such curve, though single readings can be large or run the other way.

molecular target: Nuclear receptor ROR-gamma (Mus musculus) (UniProt P51450); assay: qHTS for inhibitors of ROR gamma transcriptional activity; conditions: Drosophila S2 Gal4-RORgamma UAS-luciferase reporter, 20 h; series mostly up to 53.6 µM; activity change, negative = inhibition: at the top concentration; also: nearly all actives have a fitted effect of over 60% in size
Sequence (P51450 whole entry, looked up, the tested form may be a part): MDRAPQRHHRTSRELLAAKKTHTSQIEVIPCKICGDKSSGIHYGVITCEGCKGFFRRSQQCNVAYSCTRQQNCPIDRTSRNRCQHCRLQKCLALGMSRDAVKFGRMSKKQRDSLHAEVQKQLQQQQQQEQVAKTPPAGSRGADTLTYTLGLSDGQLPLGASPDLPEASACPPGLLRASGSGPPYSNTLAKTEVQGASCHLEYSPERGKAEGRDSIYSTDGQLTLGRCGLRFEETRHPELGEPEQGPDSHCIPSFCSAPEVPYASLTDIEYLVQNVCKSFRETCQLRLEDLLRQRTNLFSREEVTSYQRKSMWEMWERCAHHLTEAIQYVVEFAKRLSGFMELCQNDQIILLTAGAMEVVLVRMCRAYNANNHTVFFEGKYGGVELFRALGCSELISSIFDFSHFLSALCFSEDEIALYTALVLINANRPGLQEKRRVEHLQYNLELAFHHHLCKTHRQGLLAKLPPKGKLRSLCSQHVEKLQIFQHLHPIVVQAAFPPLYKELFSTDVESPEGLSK
Method in brief: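 Compounds are pin-transferred onto Drosophila Schneider cells expressing a copper-inducible Gal4–ROR gamma transactivation domain fusion. After 1 hr, copper sulfate is added to 700 uM final; luciferase is read 20 hr later.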
% is scaled to controls: 0 for no effect and ±100 for the full control effect; potency is read from the fitted curve at half-maximal effect.

Row | SMILES | activity change, negative = inhibition | Potency
1 | CCOc1cccc(/C=N/N2C(=O)CSC2=S)c1O | – | 3.16 µM (active)
2 | COC(=O)c1ccc(C(=O)NC2CC(C)(C)Cc3c2cnn3-c2ccc(F)cc2)nc1 (stereo unspecified) | 27.3% (inactive) | –
3 | COc1ccc(N(CC(=O)NCc2ccc(F)cc2)C(=O)CCC(=O)Nc2nccs2)cc1 | -29.3% (inactive) | –
4 | COc1cccc(NC(=S)NC(=O)c2c(Cl)c(C)nn2C)c1 | – | 3.55 µM (active)
5 | COc1ccc(S(=O)(=O)N(C)CC(=O)N2CCCC2)cc1 | -15.8% [at 1.91 µM] (inactive) | –
6 | CCCCCC1CC(COc2ccccc2)OC1=O (stereo unspecified) | 26.8% (inactive) | –
7 | O=C1Nc2cc(C(=O)N3CCN(c4ccc(F)cc4)CC3)ccc2NC1CSCc1cccc(F)c1 (stereo unspecified) | -15.5% (inactive) | –
8 | O=C(/C=C\NCC(=O)c1ccccc1)c1ccccc1 | 2.82% (inactive) | –
9 | CCOC(=O)CNC(=O)CSc1ncccc1-c1nc2ccccc2[nH]1 | 43.9% (inactive) | –
10 | CCOC(=O)c1ccc(NC(=O)c2nc[nH]c2C(=O)N[C@@H](CCCCNC(=O)OC(C)(C)C)C(=O)OC(C)(C)C)cc1 | – | 11.2 µM (active)
11 | O=C(CN1C(=O)c2cccnc2Oc2ccc(Cl)cc21)Nc1ccc(F)cc1 | 7.92% (inactive) | –
12 | Cc1ccc(S(=O)(=O)N2CCCC(C(=O)N3CCN(C)CC3)C2)cc1 (stereo unspecified) | -10.6% (inactive) | –
13 | CNC(=S)NNC(=O)c1ccc(N(C)C)cc1 | -16.2% (inactive) | –
14 | CCCCOc1ccc(C(=O)NCc2ccncc2)cc1 | 15.1% (inactive) | –
15 | Cc1ccc2[nH]c(=O)c(CC(=O)O)c(-c3ccccc3)c2c1 | -2.08% (inactive) | –
16 | CCCCc1nc2c(=O)[nH]c3ccccc3c2o1 | 5.13% (inactive) | –
17 | CC(=O)c1ccc(N2CCN(C(=O)CCNC(=O)Cn3ccc4ccccc4c3=O)CC2)cc1 | -9.01% (inactive) | –
18 | Cc1ccnc(-n2sc3ccccc3c2=O)n1 | – | 11.2 µM (active)
19 | NC(=O)c1oc2ccccc2c1NC(=O)Cc1ccccc1 | -17.9% [at 1.91 µM] (inactive) | –
20 | CCCCNC(=O)N(O)C1N(/N=C/c2ccccc2O)C(=S)SC1(C)C (stereo unspecified) | – | 11.2 µM (active)
21 | Cc1c(C=O)c2ccccc2n1CCOc1ccccc1 | 77.1% (inactive) | –
22 | CC1=C/C(=N\S(=O)(=O)c2ccccc2)C(C(C)C)=CC1=O | -9.35% (inactive) | –

Row | SMILES | activity change, negative = inhibition | Potency
23 | Cc1cc(C)c(C(=O)CSc2nc(C)cc(=O)[nH]2)c(C)c1 | 19.9% (inactive) | –
24 | CC(=O)N1CCCc2cc(S(=O)(=O)N3CCCC(C(=O)NCc4ccc(Cl)cc4)C3)ccc21 (stereo unspecified) | 9.44% (inactive) | –
25 | COc1ccccc1Oc1nc(-c2cccnc2)nc2ccccc12 | -19.1% (inactive) | –
26 | O=C(NCc1ccccn1)[C@]1(C(F)(F)F)C[C@H](CCc2ccccc2)CCCO1 | 4.22% (inactive) | –
27 | Cc1nc2ccc(C(=O)N/N=C/c3ccc(O)cc3)cc2[nH]1 | 1.66% (inactive) | –
28 | CCOc1ccc(OCC(=O)Nc2c3c(nn2C(C)(C)C)CS(=O)(=O)C3)cc1 | -13.8% (inactive) | –
29 | FC(F)(F)c1cccc(N/N=C/c2ccccc2)c1 | 31.7% (inactive) | –
30 | CCn1c(-c2ccoc2C)n[nH]c1=S | – | 11.2 µM (active)
31 | CCN1CCCC1CNC(=O)c1cc2cc(OC)c(OC)cc2[nH]1 (stereo unspecified) | -10.7% (inactive) | –
32 | Cc1ccc2[nH]c(C)c(CCNC(=O)NC3CCCCC3)c2c1 | 25.9% (inactive) | –
33 | O=C(Nc1cc(-c2nc3ncccc3o2)ccc1Cl)c1ccco1 | -6.29% (inactive) | –
34 | CC(C)C(NC(=O)c1ccc(Cl)cc1)C(=O)O (stereo unspecified) | 5.86% (inactive) | –
35 | COc1cc2ccccc2cc1C(=O)Nc1ccccc1C | -19.4% (inactive) | –
36 | Cc1ccc(NC(=O)N2CCC(O)(c3cccnc3)CC2)cc1 | 15.3% (inactive) | –
37 | O=C(/C=C/c1ccco1)NC(=S)N1CCCCC1 | – | 3.98 µM (active)
38 | CCOc1ccc(CN2CCN(CCCc3ccccc3)C(CCO)C2)cc1 (stereo unspecified) | 2.1% (inactive) | –
39 | COc1ccc(-c2cc(C(F)(F)F)nc(S(C)(=O)=O)n2)cc1OC | – | 1.78 µM (active)
40 | CC(NC(=S)NNS(=O)(=O)c1ccc(C(C)(C)C)cc1)c1ccccc1 (stereo unspecified) | – | 8.91 µM (active)
41 | O=C1CCN(Cc2ccccc2)CCN1[C@H](CSc1ccccc1)c1ccccc1 | 6.36% (inactive) | –
42 | CC(C)c1c(C(=O)N/N=C/c2ccccc2C(=O)O)nnn1-c1nonc1N | 0.169% (inactive) | –
43 | Cc1ccc(Nc2nnc(SCc3ccccc3)s2)cc1 | 10.7% (inactive) | –
44 | Nc1nc(Nc2ccccc2F)nc(NC2CCCCC2)c1[N+](=O)[O-] | 16.6% (inactive) | –

Row | SMILES | activity change, negative = inhibition | Potency
45 | O=C(NCc1ccco1)/C(=C/c1cccc([N+](=O)[O-])c1)NC(=O)c1ccco1 | -3.55% (inactive) | –
46 | CC(=O)N/N=C/c1cc2c(cc1[N+](=O)[O-])OCO2 | -16.9% (inactive) | –
47 | Cc1cccc(OCC(=O)NCCNC(=O)c2cccnc2)c1 | -13.4% (inactive) | –
48 | CCCCn1c(-c2cccc(C)c2)nc2cc3[nH]c(=O)c(C(C)C)nc3cc21 | -44.1% (inactive) | –
49 | COc1ccc(-c2nc3ccccc3n2CCC(C)C)cc1OC | – | 11.2 µM (active)
50 | CCC(C)c1ccc(NC(=S)N2CCCC2)cc1 (stereo unspecified) | – | 8.91 µM (active)
51 | Cn1c(C(=O)N2CCCC(C(=O)NCc3ccccc3)C2)cc2sccc21 (stereo unspecified) | 27.8% (inactive) | –
52 | CCCCCn1c(=O)c(C(=O)OCC)c(Cl)c2ccccc21 | 4.9% (inactive) | –
53 | COc1ccccc1NC(=O)/C=C/C(=O)O | 9.02% (inactive) | –
54 | CCCC(=O)N1CCC(CCC(=O)NC2CC2)CC1 | -12.6% (inactive) | –
55 | COc1ccc(CN2CCNC(=O)C2CC(=O)NCc2cn[nH]c2-c2ccccc2)c(F)c1 (stereo unspecified) | 14.9% (inactive) | –
56 | O=C(CCc1nc2ccccc2c(=O)[nH]1)OCC(=O)c1cccc(Cl)c1 | -5% (inactive) | –
57 | CC(=O)Nc1cccc([N+](=O)[O-])c1 | -1.22% (inactive) | –
58 | CCC(C(=O)NCc1cccnc1)n1nc(C)c2sc3ccccc3c2c1=O (stereo unspecified) | 6.04% (inactive) | –
59 | CN(C(=O)CN1C(=O)/C(=C/c2ccc(Cl)cc2)SC1=S)C1CCS(=O)(=O)C1 (stereo unspecified) | -12.4% (inactive) | –
60 | COc1ccc(C)cc1NC(=O)NCCCCc1ccccc1 | 33.6% (inactive) | –
61 | Cc1ccccc1NC(=O)N1CCCC1C(=O)NCc1ccccc1 (stereo unspecified) | 24.5% (inactive) | –
62 | Cc1cccc(NC(=O)C(C)SCc2ccccc2)c1 (stereo unspecified) | 6.35% (inactive) | –
63 | CCc1ccc(N2CC(C(=O)Nc3ccc(S(=O)(=O)Nc4nccs4)cc3)CC2=O)cc1 (stereo unspecified) | 4.98% (inactive) | –
64 | C=CCn1c(SCC(=O)CC(=O)OCC)nc2cc(C(=O)N3CCC(C(N)=O)CC3)ccc2c1=O | 15% (inactive) | –
65 | CN(C)c1ccc(/C=C/C(=O)c2ccc(C(C)(C)C)cc2)cc1[N+](=O)[O-] | -0.484% (inactive) | –
66 | COC(=O)c1oc2ccc(Br)cc2c1NC(C)=O | -12.5% (inactive) | –
